For 49 compounds, activity change, negative = inhibition results are on record in PubChem BioAssay AID584 (National Center for Advancing Translational Sciences (NCATS), 2007).

Hit rate of the full screen: of about 71,000 compounds, about 65 (0.09%) were called active. The sample holds actives, similar compounds and a random draw of the others, so the mix is not that of the screen. Values without a mark were called inactive. Calls come from the whole dose curve; as a rule, active = well fitted curve in the direction sought with a large enough effect; inconclusive = small, poorly fitted or top-dose-only effect; inactive = flat fitted curve, though single readings scatter.
% is set by controls: 0 for no effect and ±100 for the full control effect.

Sequence of Beta-lactamase (Escherichia coli (strain K12)) (P00811 whole entry, looked up): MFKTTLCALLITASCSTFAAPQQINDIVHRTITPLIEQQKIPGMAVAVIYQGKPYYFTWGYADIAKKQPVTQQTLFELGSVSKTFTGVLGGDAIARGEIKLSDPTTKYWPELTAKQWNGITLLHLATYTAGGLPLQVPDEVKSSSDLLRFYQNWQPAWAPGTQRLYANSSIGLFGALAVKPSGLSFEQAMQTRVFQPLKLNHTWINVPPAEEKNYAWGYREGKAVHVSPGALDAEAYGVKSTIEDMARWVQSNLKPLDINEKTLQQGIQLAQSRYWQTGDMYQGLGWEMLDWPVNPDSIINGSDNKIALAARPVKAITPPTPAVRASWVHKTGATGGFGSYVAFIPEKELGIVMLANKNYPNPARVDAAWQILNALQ

The experiment deals with Beta-lactamase (Escherichia coli (strain K12)) (UniProt P00811). Briefly: Promiscuous and Specific Inhibitors of AmpC Beta-Lactamase (assay with detergent). Particulars: purified AmpC, nitrocefin hydrolysis with detergent; series mostly up to 28.7 µM. The procedure:
NIH Molecular Libraries Screening Centers Network [MLSCN]
NIH Chemical Genomics Center [NCGC]
PI Name: Shoichet, Brian K.
This aggregation profiling approach exploits the sensitivity of aggregate formation to detergent. Inhibition of b-lactamase is measured in the presence and absence of 0.01% Triton X-100. This particular assay had the prescence of 0.01% Triton X-100. See Pubchem assay "Promiscuous and Specific Inhibitors of AmpC Beta-Lactamase (assay without detergent)" for related screen. Compounds that inhibit only in the absence of detergent are considered likely promiscuous aggregators.
A screen of 1,030 compounds was performed in Brian Shoichet's lab in 96-well format. AmpC activity was measured by following the absorbance at 480 nm. Nitrocefin is a chromogenic substrate: while nitrocefin is yellow (lmax 390 nm), the product of its hydrolysis is red (lmax 486 nm, 17,000 M-1). AmpC beta lactamase was provided by Brian Shoichet and Brian Feng, UCSF.
NCGC Assay Protocol Summary:
20 mM phosphate buffer, pH 7.0
Triton X-100: No Detergent screen: 0.0001%, Detergent screen: 0.01%.
Buffer in columns 3 and 4 as negative control (no enzyme).
5.3 nM AmpC in columns 1, 2, 5-48. Titration of UCSF compound 9 control (from 10 mM, then 1:2) pin-transferred to column 2. Column 1 is neutral (100% activity).
Six uL of reagents were dispensed to 1536-well Greiner black clear bottom plates. Compounds and controls (23 nL) were transferred via Kalypsys PinTool. The plates were incubated for 15 min at room temperature, and then 2 uL of 800 uM solution of nitrocefin was added to start the reaction. The plates were immediately transferred to and read every 20 seconds for 4 min on ViewLux (Perkin-Elmer) High-throughput CCD imager using 480 nm absorbance protocol. During dispense, reagent bottles were kept submerged into 4 deg C water bath.
Keywords: NIH Roadmap, MLSCN, MLI, MLSMR, qHTS, NCGC, AmpC Beta-Lactamase, Aggregation
Consider `CC/C(=N\O)C(C)(C)/[N+]([O-])=C/c1ccc(Br)cc1`, for which the activity change, negative = inhibition entry was “inactive”. As to `Cc1cc(C(=O)O)ccc1[N+](=O)[O-]`, the activity change, negative = inhibition entry was “inactive”. For the compound `O=C(c1ccco1)N1CCC[C@@]2(CCN(Cc3nccs3)C2)C1`, the activity change, negative = inhibition result is “inactive”. Consider `COc1ccccc1CNc1ncnc2ccc(-c3c(C)noc3C)cc12`, for which the activity change, negative = inhibition entry was “inactive”. As for `CC(=O)N1[C@H](C)C=C[C@]1(Cc1ccccc1)C(=O)NCc1ccccn1`, the activity change, negative = inhibition entry is “inactive”. As to `CC(C)CC(=O)N=C1SC2CS(=O)(=O)CC2N1CCc1ccccc1` (centres undefined), the activity change, negative = inhibition entry is “inactive”. In the case of `COC(=O)c1nc(NC(=O)c2ccc(Cl)cc2)n[nH]1` it was “inactive”; in that of `Cc1ccc(C2(c3ccc(C)cc3)NC(=O)N(Cc3c(C)noc3C)C2=O)cc1`, “inactive”.

Take `CCCCCCCCCCCC(=O)O[C@H](CC(=O)O)C[N+](C)(C)C`: the activity change, negative = inhibition entry is “inactive”.

On to `COC(=O)CNS(=O)(=O)c1ccc(Cc2ccc(S(=O)(=O)NCC(=O)OC)cc2)cc1`, for which the activity change, negative = inhibition result was “inactive”.

For `CCC(=O)c1ccc(OCC(O)CN2C(=O)NC(C)(C)C2=O)cc1` (centres undefined), the activity change, negative = inhibition entry is “inactive”. Regarding `Clc1ccc(CSc2nnc([C@@H]3CCCN3)o2)cc1`, the activity change, negative = inhibition entry was “inactive”. In the case of `CC(=O)NC(Cc1ccc(F)cc1)C(=O)O` (centres undefined), the activity change, negative = inhibition result was “inactive”. With `O=C(O)Cc1ccc(-c2ccccc2)cc1`, the activity change, negative = inhibition entry is “inactive”. For the compound `Cc1ccc(F)cc1NC(=O)c1ccc2c(c1)OCO2`, the activity change, negative = inhibition entry is “inactive”. The result for `CC(C)(C)C(=O)CCN1C(=O)C2(OCCO2)c2ccccc21` reads “inactive”; that for `Clc1ccc(Nc2nc(-c3cccs3)cs2)nc1`, “inactive”; that for `COCC(C)NC(=O)c1ccc(Cl)c(Cl)c1` (centres undefined), “inactive”. As to `COc1ccccc1-c1nc(C(F)(F)F)c(OC)o1`, the activity change, negative = inhibition result is “inactive”. The result for `COc1ccc2occ(C(=O)c3ccc(N=C(C)N(C)C)cc3)c2c1` reads “inactive”; that for `O=S(=O)(Nc1ccc2nc(-c3ccco3)[nH]c2c1)c1ccccc1`, “inactive”; that for `COC(=O)Cn1c(=NC(=O)CSCC(=O)Nc2cc(C)on2)sc2ccccc21`, “inactive”. In the case of `COc1ccc2[nH]c(=O)c(CN(Cc3nnnn3CCc3ccccc3)CC3CCCO3)cc2c1` (centres undefined) it was “inactive”; in that of `CC1CCN(Cc2nc3c(c(=O)n(C)c(=O)n3C)n2CCc2ccccc2)CC1`, “inactive”.

For the compound `N#C/C(=C\c1ccc(O)c(O)c1)C(=O)NCc1ccccc1`, the activity change, negative = inhibition entry was “inactive”. Consider `COc1ccccc1CN1CC2(CCN(S(=O)(=O)c3ccccc3)CC2)C1`, for which the activity change, negative = inhibition entry was “inactive”.

`CCn1c(CSc2ncccn2)nnc1SCC(=O)N1c2ccccc2CC1C` (centres undefined): the activity change, negative = inhibition result is “inactive”. Consider `CC(C)CCNC(=O)CN(C(=O)Cn1nnc(-c2ccc(F)cc2)n1)C1CCCC1`, for which the activity change, negative = inhibition result was “inactive”. With `CC(=O)/C(C)=N\O`, the activity change, negative = inhibition entry was “inactive”. On to `Cn1cccc1C1(C(F)(F)F)NCCNC1=O` (centres undefined), for which the activity change, negative = inhibition result is “inactive”. Turning to `CCCCOc1ccc(C(=O)NCc2ccco2)cc1`, the activity change, negative = inhibition result is “inactive”.

For the compound `CCOC(=O)N1CCN(C(=O)c2n[nH]c(=O)c3ccccc23)CC1`, the activity change, negative = inhibition result was “inactive”. For the compound `CCOC(=O)C(C(=O)OCC)C(C#N)c1ccccc1` (centres undefined), the activity change, negative = inhibition result is “inactive”. On to `NCCNCC1CCNCC1`, for which the activity change, negative = inhibition is -0.8% [at 5.75 µM]. Consider `CCn1c(NCCc2ccc(OC)c(OC)c2)nc2c1c(=O)n(C)c(=O)n2C`, for which the activity change, negative = inhibition result was “inactive”. Take `COc1ccc(S(=O)(=O)N2CCC(C(=O)N3CCc4ccccc4C3)CC2)cc1OC`: the activity change, negative = inhibition result was “inactive”. Regarding `CCN(CC(=O)NC(C)C)C(=O)CCNC(=O)c1ccc(Cl)cc1`, the activity change, negative = inhibition result is “inactive”. For `CC[C@@](O)(C(=O)O)c1cc2n(c(=O)c1CO)Cc1cc3ccccc3nc1-2`, the activity change, negative = inhibition was -3.6% [at 5.75 µM].

As to `CC(C)CSC[C@@H]1O[C@H](n2cnc3c(N)nccc32)[C@H](O)[C@@H]1O`, the activity change, negative = inhibition is -4% [at 5.75 µM]. In the case of `COC(=O)[C@@]1(Cc2ccc(OC)cc2)[C@H]2c3cc(C(=O)N4CCCC4)n(Cc4ccc(C(F)(F)F)nc4)c3C[C@H]2CN1C(=O)c1ccccc1`, the activity change, negative = inhibition entry was “inactive”. The result for `Cc1ccc(S(=O)(=O)N2CCOCC2)cc1C(=O)NCc1ccc(F)cc1` reads “inactive”. In the case of `CC12CN(Cc3ccccc3)CC(C)(CN(Cc3ccccc3)C1)C2=NO`, the activity change, negative = inhibition entry is “inactive”. In the case of `COc1ccccc1-c1nnc(SCC(=O)Nc2cc(C)on2)o1` it was “inactive”; in that of `Cc1cc(Br)ccc1NC(=O)C1CCCO1` (centres undefined), “inactive”; in that of `CCOc1ccc(OCC)c(NC(=O)CSc2nnc(Cn3cnc4ccccc43)n2C)c1`, “inactive”. For `COc1ccc(-c2noc(COc3ccc(Cl)c(C)c3)n2)cc1`, the activity change, negative = inhibition entry was “inactive”. `c1ccc(Nc2n[nH]nc2-c2ccccc2)cc1`: the activity change, negative = inhibition result is “inactive”. Turning to `COc1cc(C[C@H](C)N)c(OC)cc1I`, the activity change, negative = inhibition result is “inactive”. The result for `O=C(CCCn1c(=O)oc2ccccc21)Nc1cccnc1` reads “inactive”.
